# Screens (PubChem)
# Compounds with a hit are over-represented: about 5.3% of the library has one in this group of screens.
# 12-hLO inh – blocks human 12-lipoxygenase activity; P18054; purified 12-hLO, xylenol orange hydroperoxide absorbance; Potency, µM (top dose mostly 57.1 µM), inactives show top-dose activity change, negative = inhibition, actives largely listed as inhibitors; 150,000 compounds, 0.12% hits; AID 1452; also: potency is read from the fitted curve at half-maximal effect; nearly all actives have a fitted effect of over 55% in size
#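 Purified human 12hLO (150 nM final) was preincubated with compounds for 15 min at room temperature in 25 mM Hepes pH 7.0, 0.01% Triton X-100, then reacted with 40 uM arachidonic acid for 30 min. Hydroperoxide was detected with ferrous iron/xylenol orange.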
# IMPase cell inh – cell-permeable inhibitors of inositol monophosphatase (IMPase); 120,000 tested, under 10 active; CHO-M1 cells, IP1 accumulation, HTRF TR-FRET ratio; P97697; inhibition (IP1 accumulation), % at 46.1 µM; active = well fitted curve in the direction sought with a large enough effect in the signal ratio, not every such curve was filed as active; inconclusive = small, poorly fitted or top-dose-only effect, or a change in a side signal; inactive = no such curve, though single readings can be large or run the other way; the % refers to the signal ratio;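 also: cells stimulated with carbachol in lithium chloride buffer; plate controls were DMSO basal wells for no effect and reference inhibitor wells for full effect; higher means more IMPase inhibition seen as more IP1 and lower FRET ratio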
#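 Cellular IMPase inhibition is scored as a rise in cytosolic IP1, detected by competitive TR-FRET between d2-labelled IP1 and a europium anti-IP1 antibody. M1-expressing CHO cells were stimulated with carbachol for 30 min at 37C, with lithium (50 mM LiCl) present in the buffer.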
# HPGD inh – inhibitors of human 15-hydroxyprostaglandin dehydrogenase (HPGD); purified HPGD, NADH fluorescence kinetic, PGE2 substrate; Potency, µM, inactives show at the top dose activity change, negative = inhibition, most hits filed as inhibitors; 150,000 compounds, 4.3% hits; active = well fitted inhibition curve with a large enough effect, not every such curve was filed as active; inconclusive = small, poorly fitted or top-dose-only effect, or another doubt; inactive = no such curve, though single readings can be large or run the other way; also: potency is read from the fitted curve at half-maximal effect
#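 20 nM HPGD preincubated 15 min at room temperature with compound in 50 mM Tris-HCl pH 8, 0.01% Tween 20. Started with 1 mM NAD+ and 30 uM prostaglandin E2; NADH fluorescence (360/450 nm) read 5 times over 30-s intervals, last minus first.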
# ALOX15B inhib – 15-hLO-2 (ALOX15B) enzyme inhibition; O15296; purified 15hLO-2, xylenol orange hydroperoxide absorbance; AID 881; 110,000 compounds, 0.56% hits; Potency, µM (titrated, usually from 57.1 µM), inactives show at the highest dose activity change, negative = inhibition, most hits filed as inhibitors; also: potency is read from the fitted curve at half-maximal effect; nearly all actives have a fitted effect of over 60% in size
# Target sequence (O15296 whole entry, looked up): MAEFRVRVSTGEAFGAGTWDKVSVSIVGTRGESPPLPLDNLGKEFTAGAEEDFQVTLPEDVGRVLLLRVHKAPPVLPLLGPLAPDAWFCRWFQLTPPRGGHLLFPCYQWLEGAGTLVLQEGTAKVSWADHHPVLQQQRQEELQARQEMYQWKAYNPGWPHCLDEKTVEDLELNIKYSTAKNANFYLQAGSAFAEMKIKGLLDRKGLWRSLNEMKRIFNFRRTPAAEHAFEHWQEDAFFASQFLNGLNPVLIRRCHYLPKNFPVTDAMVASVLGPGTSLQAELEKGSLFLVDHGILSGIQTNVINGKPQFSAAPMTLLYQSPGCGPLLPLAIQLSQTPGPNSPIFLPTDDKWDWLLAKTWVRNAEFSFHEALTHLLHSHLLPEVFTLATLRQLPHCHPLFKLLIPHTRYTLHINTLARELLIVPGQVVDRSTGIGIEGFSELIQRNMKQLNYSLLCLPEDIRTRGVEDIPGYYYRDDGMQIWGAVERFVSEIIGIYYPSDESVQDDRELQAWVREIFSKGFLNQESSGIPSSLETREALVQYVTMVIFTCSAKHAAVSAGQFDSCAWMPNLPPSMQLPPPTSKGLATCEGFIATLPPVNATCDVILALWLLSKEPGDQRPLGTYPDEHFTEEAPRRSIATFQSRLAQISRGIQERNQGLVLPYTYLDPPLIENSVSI
#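 Purified human 15hLO-2 (50 nM final) preincubated with compounds 15 min at room temperature in 25 mM Hepes pH 7.5, 0.01% Triton X-100, then 45 uM arachidonic acid added for 90 min; hydroperoxide detected via ferrous/xylenol orange, 573/405 nm absorbance ratio.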
# IMPase Li cell – membrane-permeable IMPase blocker, potentiated with lithium. Potency, µM (titrated, usually from 59.4 µM), without a hit: at the top dose activity, negative = IMPase inhibition, most hits filed as inhibitors. 210,000 compounds, 0.35% hits. CHO-M1 cells, IP1 TR-FRET (IP-One), carbachol + lithium;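 also: IP1 builds up when IMPase is blocked and the TR-FRET signal falls; potency is read from the fitted curve at half-maximal effect; plate controls were basal vehicle for no effect and high inhibitor control for full effect; nearly all actives have a fitted effect of over 50% in size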
#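 Steps: plate 2000 CHO-M1 cells per well and culture 16–30 h; add compound and lithium; incubate 30 min, 37C; add d2-IP1 tracer and Eu cryptate anti-IP1 antibody in lysis buffer; read after 10 min at room temperature.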
# PNC assembly inh – inhibitors of perinucleolar compartment assembly | PC3M PTB-GFP, PNC prevalence imaging, 16 h; active compounds read low | activity change (PNC), negative = inhibition, % at 10 µM | AID 2417 | 140,000 compounds, 3.1% hits;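 active = readout at or below -70, meaning at least 70% loss of cells showing the perinucleolar compartment, a nuclear body marking cancer cells; inconclusive = readout between -30 and a set limit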;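 also: plate controls were DMSO wells for no effect and camptothecin positive control wells for full effect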
#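 Compounds are pinned in duplicate onto adhered PC3M cells stably expressing GFP-tagged PTB and incubated 16 h at 37 C. Cells are then fixed, nuclei stained with Hoechst, and PNC-positive cells counted.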
# * marks the source's active call; other numbers are inactive results; u = inconclusive; x = no result given; ! = a repeat was not active; [ ] = dose if it differs, or a comment. Unless noted, calls follow the shape of the dose curve; as a rule, active = well fitted curve in the direction sought with a large enough effect; inconclusive = small, poorly fitted or top-dose-only effect, or another doubt; inactive = no such curve, though single readings can be large; an effect the other way counts as inactive or inconclusive. Unless noted, % is scaled to controls: 0 for no effect and ±100 for the full control effect.
SMILES,12-hLO inh,IMPase cell inh,HPGD inh,ALOX15B inhib,IMPase Li cell,PNC assembly inh
O=C(c1ccc(-c2ccccc2)cc1)N1CCC(C(=O)N2CCCC2)CC1,3%,9,16µM*,-4%,21%[38.3 µM],-3
O=C(NCc1cccc(C(F)(F)F)c1)c1cc(Cl)ccc1Cl,-5%,x,28µM*,x,9%,-108*
N#Cc1c(N)c(C(=O)c2ccccc2)n2c1CCCC2,-1%,7,-10%,-3%,0%,11
CC(C)(C)SCCNC(=O)CN(c1ccccc1)S(=O)(=O)c1ccccc1,x,x,x,x,4%,x
O=C1CN(C(=O)CSc2nc(-c3ccccc3)cs2)c2ccccc2N1,-7%,x,18µM*,x,2%,-91*
CCOC(=O)c1c(-c2cccs2)csc1NC(=O)c1ccco1,5%,-5,u,x,-17%,-100*
COc1ccc(CSCCN)cc1Cl,-1%,0,3%,21%[2.29 µM],12%[38.3 µM],-96*
Cc1c(OCc2ccccc2)c(=O)ccn1Cc1ccc(Cl)cc1,-3%,5,-7%,45%,8%[38.3 µM],18
O=C(NN=C1C2CC3CC1CC(Cl)(C3)C2)c1ccccn1,x,x,x,x,-18%,x
O=C(CCCc1nc2ccccc2s1)NCc1ccc(F)cc1,-6%,x,25µM*,x,11%,u
COc1ccc(/C=C/C(=O)NC2=NCCS2)cc1OC,x,x,x,x,7%,x
COC(=O)c1c(NC(=O)c2ccccc2N(C)S(=O)(=O)c2ccccc2)sc2c1CCCC2,1%,7,u,x,6%,-108*
Cc1nc2sccc2c(=O)n1-c1cccc(Cl)c1,-3%,3,-9%,-6%,-2%[38.3 µM],-20
CCCC(=O)OCCNc1cc(Sc2nc3ccccc3[nH]2)c2nonc2c1[N+](=O)[O-],-16%,x,7.9µM*,x,24%,19
O=S(=O)(Nc1ccccn1)c1cnc(Cl)c(Br)c1,1%,-5,-11%,x,-5%,u
Cc1cc(C(=O)NC2CCCCC2)c(C)n1-c1ccc(F)cc1,-1%,5,4.5µM*,x,22%,u
Brc1ccccc1-c1nnc2sc(Cc3ccccc3)nn12,-1%,-7,16µM*,0%,34%[38.3 µM],24
O=C(Cc1cccc(C(F)(F)F)c1)NCc1cccc(Cl)c1,-2%,4,-27%,x,15%,u
COc1cccc(Cn2c(=O)c(-c3cccc(F)c3)nc3cncnc32)c1,-15%,x,20µM*,14%,3%,x
CCC/C=C(\CCC)C(NS(=O)(=O)c1ccc(-c2ccccc2)cc1)c1ccc(C(=O)OC)cc1 (stereo not drawn),1%,x,-10%,8%,-3%,x
Cc1ccc(-c2nc3ccccc3[nH]2)cc1NC(=O)c1ccc2c(c1)OCO2,2%,2,-11%,26%,18%[38.3 µM],u
CCNC(=O)NS(=O)(=O)c1cnccc1Nc1cccc(Cl)c1,-3%,x,1%,x,-2%,-90*
Cn1c(=O)c2ncn(CC(=O)NC3CCCCCC3)c2n(C)c1=O,-9%,0,-10%,0%,1%[38.3 µM],u
CN(C)S(=O)(=O)c1ccc(Cl)c(NC(=O)COC(=O)C2CSC3(C)CCC(=O)N23)c1 (stereo not drawn),-1%,x,2%,x,-3%,-15
CCN(C(C)=O)c1ccc(Oc2nc(OC)cc(OC)n2)cc1,x,x,x,x,2%,x
SMILES,12-hLO inh,IMPase cell inh,HPGD inh,ALOX15B inhib,IMPase Li cell,PNC assembly inh
CCCc1nnc(NC(=O)Cn2c(=O)oc3ccccc32)s1,25%,0,28µM*,6%,-4%,22
CCCCCCCCCCCC1=C(O)C(=O)C=C(O)C1=O,8.9µM*,25,14µM*!,32µM*,29%,x
O=C(NCc1ccco1)c1cc2nc(C3CC3)cc(C(F)(F)F)n2n1,-4%,2,18µM*,4%,-18%[38.3 µM],2
O=c1cc(-c2ccc(O)c(-c3c(O)cc(O)c4c(=O)cc(-c5ccc(O)cc5)oc34)c2)oc2cc(O)cc(O)c12,-13%,x,14µM*,x,4%,-21
Cc1ccc(O)c(C(=O)c2cnc3c(c2)c(-c2ccc(F)cc2)c(C#N)c(=O)n3C)c1,x,x,x,x,12%,x
O=C(NC1CCCCC1)C(c1cccs1)N(Cc1cccs1)C(=O)c1ccco1 (stereo not drawn),-8%,7,-12%,-1%,22%[38.3 µM],-9
O=C(COC(=O)Cc1ccsc1)Nc1ccc(S(=O)(=O)N2CCOCC2)cc1,-2%,-4,x,x,x,u
CC1=NN(C(=O)c2csc(C(C)C)c2)C(O)(C(F)(F)F)C1 (stereo not drawn),-6%,7,-14%,x,-4%,42
COc1ccccc1CNC(=O)c1cccs1,-3%,13,16µM*,17%,-20%[38.3 µM],-6
O=C1c2ccccc2NC(c2cccnc2)N1c1ccccc1F (stereo not drawn),2%,x,u,x,-2%,u
COc1cccc(CN2CCN(Cc3ccc(OC)c(OC)c3)CC2CCO)c1 (stereo not drawn),x,x,x,x,4%,x
CCCn1c(C(O)c2ccc3c(c2)OCO3)nc2ccccc21 (stereo not drawn),-16%,9,-7%,25%,-14%[38.3 µM],-100*
O=c1oc2ccccc2cc1-c1cn2cc(Cc3ccc(Br)cc3)sc2n1,x,3,x,x,x,x
Cc1ccc(N2C(=O)[C@@H]3[C@H](C2=O)[C@H]2C=CC=NN2[C@@H]3C(=O)Nc2ccc(Cl)cc2)cc1,u,4,35µM*,-8%,-13%[38.3 µM],-16
COc1ccc(NC(=O)c2sc3nc4c(cc3c2N)CCCCCC4)cc1Cl,x,-2,x,x,x,x
COc1ccc(CN(Cc2cccnc2)C(=S)NCCc2ccccc2)cc1OC,7%,5,-14%,x,31%[38.3 µM],-106*
O=CNC(Cc1ccccc1)C(=O)O (stereo not drawn),2%,1,3%,-2%,-15%[38.3 µM],-11
COc1cc2c(cc1OC)C1=C(C#N)CCC(=O)N1CC2,1%,0,u,x,1%,-100*
COC(=O)c1[nH]c2ccc(C)cc2c1NC(=O)NC1CCCCC1,-4%,-2,-12%,-5%,28%[38.3 µM],u
CC(NC(=O)Nc1ccccc1)C(c1cccs1)N1CCOCC1 (stereo not drawn),0%,13,-2%,x,8%,-122*
C=CC(C)n1c(Br)nc2c1c(=O)[nH]c(=O)n2C (stereo not drawn),-1%,-4,2%,-2%,-17%[38.3 µM],11
O=C1C(Cl)=C(N2CCCCC2)C(=O)N1c1ccccc1,-20%,8,18µM*,-7%,20%[38.3 µM],u
Cc1c(Cl)c([N+](=O)[O-])nn1CCCC(=O)Nc1sc2c(c1C(N)=O)CCC(C)C2 (stereo not drawn),4%,-6,5µM*,x,16%,48
COc1ccccc1N(CC(=O)Nc1ccc2c(c1)OCO2)S(=O)(=O)c1ccccc1,-13%,-3,-26%,-14%,-2%[38.3 µM],2
CSc1nsc(SCC(=O)N2CCN(c3ccccc3)CC2)n1,-4%,0,-16%,-14%,15%[38.3 µM],-18
COc1cc(OC)cc(C2=NCCN2)c1,x,x,x,x,11%,x
CC1CCN(C(=O)CSc2ccc(-c3ccc(F)cc3)nn2)CC1,-5%,-11,10µM*,-8%,-3%[38.3 µM],-2
